Laboratory results as given in ChEMBL document CHEMBL3433997, “St. Jude Leishmania screening dataset” (2016).

Legend:
Format in all cases: functional
[1] = target: Solute carrier family 2, facilitated glucose transporter member 1 (Homo sapiens) (UniProt P11166); experiment: ST_JUDE_LEISH: Cytotoxicity at 2uM final concentration against transgenic Leishmania Mexicana promastigotes LmGLUT1 that are glucose transport deficient and complemented with the human glucose transporter GLUT1. Activity is measured by DNA content using SYBR green in vitro
Sequence of Solute carrier family 2, facilitated glucose transporter member 1 (Homo sapiens) (P11166 whole entry): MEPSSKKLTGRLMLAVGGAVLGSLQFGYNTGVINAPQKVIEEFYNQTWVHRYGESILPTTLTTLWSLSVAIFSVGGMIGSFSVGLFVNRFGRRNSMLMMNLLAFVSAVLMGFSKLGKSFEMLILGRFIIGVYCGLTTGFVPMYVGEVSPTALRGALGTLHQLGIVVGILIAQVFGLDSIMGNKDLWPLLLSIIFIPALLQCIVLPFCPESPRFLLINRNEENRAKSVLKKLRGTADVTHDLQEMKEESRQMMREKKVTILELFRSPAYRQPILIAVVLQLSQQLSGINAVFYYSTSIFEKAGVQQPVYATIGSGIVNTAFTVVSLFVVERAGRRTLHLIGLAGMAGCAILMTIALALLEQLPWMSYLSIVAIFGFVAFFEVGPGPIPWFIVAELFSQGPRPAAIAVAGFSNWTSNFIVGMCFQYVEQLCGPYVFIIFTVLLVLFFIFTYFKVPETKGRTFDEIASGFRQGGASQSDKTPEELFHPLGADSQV

[2] = target: Hexose transporter 1 (Plasmodium falciparum) (UniProt O97467); experiment: ST_JUDE_LEISH: Cytotoxicity at 2uM final concentration against transgenic Leishmania Mexicana promastigotes LmPfHT that are glucose transport deficient and complemented with the Plasmodium falciparum hexose transporter. Activity is measured by DNA content using SYBR green in vitro
[3] = target: Glucose transporter (Leishmania mexicana) (UniProt O61059); experiment: ST_JUDE_LEISH: Cytotoxicity at 2uM final concentration against transgenic Leishmania Mexicana promastigotes LmGT2 that are glucose transport deficient and complemented with the L. Mexicana glucose transporter 2. Activity is measured by DNA content using SYBR green in vitro

SMILES | inhibition [1] | inhibition [2] | inhibition [3]
CC(=O)c1ccc(-c2ccc(C(=O)NCCCCN3CCC(c4ccc5c(c4OCC(N)=O)CCCC5)CC3)cc2)s1 | 1.36% | 0.76% | 1.72%
Cc1c(CNCCCNc2cc(=O)c3ccccc3[nH]2)sc(C(F)F)c1Br | -0.36% | -0.4% | -1.09%
CCCCCN1CCCC1CNS(=O)(=O)c1ccc(C(=O)Nc2cccc(C(F)(F)F)c2)cc1 (configuration not stated) | 0.76% | 0.61% | 0.19%
COc1cccc(CN2CCCC(OC(c3ccc(F)cc3)c3ccc(F)cc3)C2)c1O (configuration not stated) | 0.04% | 0.76% | -1.69%
Clc1ccc(Nc2nc(-c3ccccn3)cs2)nc1 | 67.7% | 27.3% | 22.7%
NC1CCCN(Cc2cccc(-c3ccc(-c4nc5ccccc5[nH]4)s3)c2)C1 (configuration not stated) | 0.99% | 0.63% | 1.78%
N=C(N)Nc1ccc(OCCCCCOc2ccc(NC(=N)N)cc2)cc1 | 13.7% | 20.2% | 0.71%
O=C(c1cccs1)N1CCN(c2ccc([N+](=O)[O-])c(NC3CC3)c2)CC1 | 1.35% | 0.57% | 1.6%
COc1ccnc(NCCCNCc2cn(S(=O)(=O)c3ccccc3)c3ccccc23)c1 | 2.74% | 3.67% | 0.11%
O=C(Nc1cccc(CN2CCCN(Cc3ncc[nH]3)CC2)c1)c1cc2ccccc2s1 | 3.43% | 5.48% | 3.3%
COc1ccc2nccc([C@@H](O)CN3CCC(NCCNc4cccc(F)c4)CC3)c2c1 | 6.07% | 11.1% | 0.95%
O=C(c1ccc([N+](=O)[O-])o1)N1CCN(c2nc3c(Cl)cccc3s2)CC1 | 39.8% | 37.4% | 4.58%
COc1ccc2nccc([C@@H](O)CN3CCC(NCc4cc5sccc5nc4C(F)(F)F)CC3)c2c1 | 3.75% | 1.89% | -4.21%
CC(C)NCc1ccc(-c2cccc(NC(=O)c3ccc(F)cc3)c2)cc1 | 6.57% | 9.15% | 6.89%
COc1cc(CNCCCCCCNCc2cc(OC)cc3ccccc23)c2ccccc2c1 | 10.8% | 11.7% | 10.4%
Cc1cc2nc(N=C3NC4(c5ccccn5)NC(=Nc5nc6cc(C)c(C)cc6[nH]5)NC4(c4ccccn4)N3)[nH]c2cc1C (configuration not stated) | 2.01% | -0.16% | -0.63%
CCCOC(=O)C1=C(C)NC2=C(C(=O)CC(c3ccc(OC)c(OC)c3)C2)C1c1cccc(O)c1 (configuration not stated) | 8.78% | 9.73% | 8.46%
COc1ccc(CNCc2ccsc2)cc1-c1ccc(S(=O)(=O)NCCN2CCCC2)s1 | 8.12% | 8.67% | 5.77%
CCN(CC)/C(=N/C(=N)NCc1ccc(Cl)cc1)NCCCCCCN/C(=N\C(=N)NCc1ccc(Cl)cc1)N(CC)CC | 9.05% | 8.96% | 8.12%
Cc1ccc2c(c1C)NC(=O)C21NN=C(c2ccccc2)S1 (configuration not stated) | -1.86% | -1.15% | -2.33%
COc1ccc(Cn2c(Nc3cccc(C(F)(F)F)c3)nc3cc(C(=O)NCCCN(C)C)ccc32)cc1Cl | 0.66% | 0.55% | -1.19%
Cc1cc(N2CCN(CC3CCN(C)CC3)CC2)nc(Nc2ccc(Br)cc2)n1 | 1.44% | 2.2% | 1.74%
CC1CCCC(NCc2c(O)ccc3ccccc23)C1 (configuration not stated) | 3.58% | 3.22% | 3.69%
Cc1[nH]c(C)c(-c2ccc(OCc3ccc(F)cc3)cc2)c(=O)c1Br | 0.17% | -1.87% | -1.56%
CN1CCC[C@@H](Oc2cc3c(cc2Br)CCN3C(=O)Nc2ccc(-c3ccncc3)c(Cl)c2)C1 | 2.29% | 2.77% | 0.42%

SMILES | inhibition [1] | inhibition [2] | inhibition [3]
CC(C)Oc1cc2c(cc1NS(=O)(=O)c1ccc(-c3ccc(Cl)s3)cc1F)CCN(C)CC2 | 39.9% | 5.23% | 1.77%
CC(=O)Oc1ccc(C(=O)Oc2ccccc2C#CC#N)cc1OC(C)=O | -2.02% | 0.93% | -1.3%
CCOc1c(CNCCCNc2cc(O)c3ccccc3n2)cc(Br)cc1OC | 7.77% | 4.37% | 6.38%
Cc1cc2c(cc1C(F)(F)F)N(C(=O)Nc1cc(OCCN(C(C)C)C(C)C)cc(C(F)(F)F)c1)CC2 | 10.4% | 9.23% | 6.19%
O=C(Cc1c[nH]cn1)Nc1cccc(-c2ccc(-c3nc4cc(F)ccc4[nH]3)cc2)c1 | 9.26% | 10.1% | 7.18%
O=C(/C=C/c1ccc(Cl)c(Cl)c1)NCCCCCCN1CCCN(C(=O)Nc2cc(F)cc(F)c2)CC1 | 0.71% | 1.42% | -1.02%
N#Cc1ccc2c(c1)CN(CCC1CCC(NC(=O)c3cc4ccccc4cc3N)CC1)CC2 (configuration not stated) | 5.84% | 5.45% | 3.13%
Cc1c[nH]c2ccc(/C=C/C(=O)NC3CCC(CCN4CCc5ccc(C#N)cc5CC4)CC3)cc12 (configuration not stated) | 5.06% | 5.55% | 0.32%
O=C(/C=C/c1ccc(Cl)cc1)NCCCCCN1CCN(C(=O)Nc2ccc(Cl)c(C(F)(F)F)c2)CC1 | 4.45% | 5% | 3.42%
NC1CCN(CCc2ccc(NS(=O)(=O)c3cccc4ccccc34)cc2)CC1 | -0.69% | -3.38% | 0.61%
Cc1ccc2[nH]c3c(c2c1)CC(C(=O)NCCC(C)C)NC31CCN(Cc2ccccc2)CC1 (configuration not stated) | 0.11% | -3.4% | 0.79%
COc1c(C2=CCN(CCCCNC(=O)c3ccc(-c4ccc(C#N)cc4)cc3)CC2)c(C)cc2c1C(C)(C)CCC2(C)C | 2.63% | 2.18% | 0.96%
NC(=O)c1ccc(C(=O)Nc2cccc(-c3csc(-c4nc5ccccc5[nH]4)c3)c2)cc1 | 9.88% | 8.58% | 8.06%
COc1cc(NCCCCCNc2cc(Cl)nc3ccccc23)nc2ccccc12 | 1.24% | 2.23% | 2.29%
Cc1cccc2[nH]c(-c3cc(-c4cn[nH]c4)cnc3N)nc12 | 2.56% | 2.36% | 2.33%
CO/C(=C\C=C\c1cc2cc(Cl)c(Cl)cc2[nH]1)C(=O)NCCCN1CCC(c2ccccc2)CC1 | 2.73% | 5.04% | 1.33%
CCCCC(CC)C(=O)C(NC(=O)[C@H](CSC(c1ccccc1)(c1ccccc1)c1ccccc1)NC(=O)OC(C)(C)C)C(=O)OC (some centres not stated) | 3.84% | 3.76% | 3.51%
Cc1cc(NC(=O)c2ccco2)ccc1OC1CCN(Cc2ccc(F)cc2)C1 (configuration not stated) | 0.1% | 0.21% | 0.41%
Cn1ccnc1S(=O)(=O)CCNCc1ccc(-c2ccc3ncnc(Nc4ccc(OCc5cccc(F)c5)c(Cl)c4)c3c2)o1 | 3.08% | 6.11% | 0.71%
CC1(C)CN(CCC2CCC(NC(=O)/C=C/c3ccc(F)cc3F)CC2)Cc2ccc(C#N)cc21 (configuration not stated) | 2.36% | 1.97% | -1.19%
Clc1cc(Cl)c2c(c1)C(NCCCNc1nc3ccccc3[nH]1)CCO2 (configuration not stated) | 18.5% | 43.3% | 28.1%
Cc1nc2ccc3nc(NC(=O)c4ccno4)sc3c2s1 | 1.74% | 1.13% | -1.31%
CCCNCc1ccc(-c2ccc(CN(Cc3cnc(C)cn3)C(=O)CC#N)cc2)nc1 | 1.8% | 1.17% | -1.49%
Cc1nc2c(c(C)nn2C(C)(C)C)c(C)c1CCC(=O)Nc1ccc(CN2CCCC2)cc1 | 9.93% | 6.16% | 5.29%
